# Several values for one entry are separate records, joined by “and”; a condition that tells them apart may be missing. Equal values may be shown once. Among all 150,000 compounds or so, about 540 (0.36%) showed an effect of 50% or more. This excerpt belongs to a sample that is enriched for strong results.
# Test system: Plasmodium falciparum
# Test: Primary screen in NF54 nanoGlo assay, in single point, at 2uM, 72h; a lower Z score goes with more inhibition
# Type: functional, Erythrocyte
# Details: timepoint 72 hour
SMILES,% Inhibition,Z score,% Inhibition (2 µM)
COc1ccc(-c2cc3n(n2)C[C@@](C)(C(=O)NCc2ccccc2OC)N(c2cccc(OC)c2)C3=O)cc1,51%,-8.04,
COc1ccc([N+]2=C3CCCCN3C[C@]2(O)c2ccc(Cl)cc2)cc1,,,3% and -11%
Oc1cc(OCc2ccccc2F)ccc1-c1[nH]ncc1-c1ccccc1,52%,-11.1,
Cc1cccc(N2CCN(C(=O)c3cn4c(n3)COCC4)CC2)c1C,-8%,1.36,
O=C(c1ccc(-c2noc(C(F)(F)F)n2)cc1)N1CCC1,29%,-3.23,
CCc1nc2cc(N3CCC(C(=O)Nc4ccc5c(c4)OCO5)CC3)cnc2nc1CC,73%,-0.75,
Cc1ccc(S(=O)(=O)Nc2c(S(=O)(=O)c3ccc(C)cc3)c3nc4ccccc4nc3n2CCC(C)C)cc1,85%,-10.94,
CC[C@H](C)NC(=O)c1sc2nc(C)c(C(=O)Nc3ccc(C)cc3C)c(-c3cccs3)c2c1N,17%,-2.61,
Cc1cc(NC(=O)COc2ccccc2)nn1-c1ccc(Cl)cc1,-3%,0.32,
Cc1csc(CNC(=O)NCc2nnc3n2CCOCC3)c1,-2%,0.17,
O=C(COc1ccc(Cl)cc1)N1CC(=O)N2CCc3ccccc3[C@@H]2C1,-8%,1.08,
Cc1nn(C(C)(C)C)c2nc(C3CC3)cc(C(=O)N(C)c3ccccc3)c12,55%,-8.04,
O=C(Cc1ccc2[nH]c(=O)[nH]c2c1)N1CCOC[C@@H]1CC1CCC1,2%,-0.19,
O=C(CCN(CCc1ccccc1)c1nc(C2CC2)nc2ccccc12)Nc1ccccc1,0%,-0.06,
Cc1ccc(C(=O)Nc2c(C)nc(N3CCOCC3)nc2C)cc1C,13%,-2.05,
FC(F)(F)c1cccc(-c2cc(-c3csc(-c4ccccc4)n3)on2)c1,1%,-0.12,
Cc1c(Cl)cccc1NC(=O)c1sccc1S(=O)(=O)N1CCc2ccccc2C1,1%,-0.1,
C[N+]12CCCCC1C(OC(=O)C1(c3ccccc3)CCCC1)CCC2 (stereo not given),63%,-6.6,
Cc1ccc(-c2cc(C(=O)N(Cc3cccs3)[C@H]3CCS(=O)(=O)C3)no2)cc1F,-11%,2.15,
COc1cccc(C2c3[nH]c4ccccc4c3C[C@H]3C(=O)N(C4CCN(Cc5ccccc5)CC4)CC(=O)N23)c1 (stereo not given in full),15%,-1.95,
Cc1ccc(S(=O)(=O)c2cn(CC(=O)Nc3ccc(C)c(C)c3)c3nc(C)ccc3c2=O)cc1,-12%,1.24,
C[C@H](NCC1(c2c(F)cccc2F)CC1)c1cnn(C)c1,-3%,0.45,

SMILES,% Inhibition,Z score,% Inhibition (2 µM)
COc1ccc(-n2c(CN3CCCC3)n[nH]c2=O)c(C)c1,-9%,0.87,
Cc1ccc(C(=O)Nc2cccc(N3CCCCCC3)c2)c(=O)[nH]1,-12%,1.57,
CCN(CC)c1nc2cc(C(=O)NCc3ccc(C)cc3)ccc2c(=O)n1Cc1ccccc1,5%,-0.78,
Cc1ccc(C(=O)N2CCCC[C@H]2c2nnc(-c3ccncc3)[nH]2)cn1,-12%,2.36,
O=C(Cn1nccn1)N1CCN(Cc2ccc3c(c2)OCO3)CC1,2%,-0.28,
c1c[nH]c(-c2nc(C3CCOCC3)n[nH]2)c1,-6%,1.12,
COc1ccc(OC)c([C@@H]2CCCN2c2nnc(-c3ccccn3)s2)c1,-13%,2.07,
O=C(O)c1ccc2c(NC3CCCC3)ncnc2c1,-5%,0.71,
CNC(=O)c1[nH]nc2c1CN(CC(=O)Nc1cccc(C)c1C)CC2,-5%,0.76,
O=C(CN1C(=O)c2ccccc2C1=O)N1CC(=O)N2CCc3ccccc3[C@@H]2C1,65%,-8.85,
CCN(CCN(C)C)C(=O)c1cccc(-c2ncccc2C)c1,-6%,0.81,
Cn1c(CN2CCN(c3ccnc4ccccc34)CC2)cc(=O)n(C)c1=O,17%,-2.24,
CC(C)N(Cc1ccccc1)C(=O)Cc1csc(-c2cccnc2)n1,-7%,0.9,
COC[C@](C)(CCO)NC(=O)Nc1cc(F)cc(Br)c1,-13%,1.11,
CC1CC(C(=O)N2CCN(C(=O)Cc3c[nH]c4ccccc34)CC2)C1 (stereo not given),-3%,0.48,
O=C1CCC(C(=O)N2CCC[C@H]2c2ccncc2)=NN1c1ccccc1,67%,1.73,
CCc1nc(C)cc(N(C)CCn2nc(C)cc2C)n1,-18%,1.72,
CC(C)(C)CCCC(=O)NCCn1cnnc1C1CC1,-7%,1.32,
CN(C)c1nc2cc(NC(=O)Cc3noc4ccccc34)ccc2o1,-15%,2.38,
COc1ccc(CN2C(=O)Cc3ccccc3[C@@H](C(=O)O)[C@@H]2c2ccccc2)c(OC)c1,0%,-0.05,
CCCC(=O)N1CCN(c2cc(-n3cnc(C)c3C)ncn2)CC1,-12%,1.96,

# Source: ChEMBL document CHEMBL4888484, “Replenishing the malaria drug discovery pipeline: Screening and hit evaluation of the MMV Hit Generation Library 1 (HGL1) against asexual blood stage Plasmodium falciparum ,using a nano luciferase reporter read-out” (2022)
